# This is a sample that favours compounds with a hit; in the whole collection about 19% have one here.
# IL-1B inflam inh: qHTS for Inhibitors of Inflammasome Signaling: IL-1-beta AlphaLISA Primary Screen. THP-1 LPS/ATP IL-1B secretion, AlphaLISA, 16 h; stronger effect = lower value. activity change, % at 57.5 µM. 360,000 compounds, 4.7% hits. AID 743279, 2014; in the data active = activity change below about -50%; inconclusive = mostly about -30% to -49%
#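 THP-1 cells pretreated 1 hr with compounds (up to 57.5 uM final), then stimulated with LPS (250 ng/mL final) plus ATP (1.25 mM final); secreted IL-1B measured by AlphaLISA after 16 hr, decreased signal indicating inhibition.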
# HT1080 IDH1KD tx: qHTS for induction of synthetic lethality in tumor cells producing 2HG: qHTS for the HT-1080-IDH1KD cell line | HT-1080 IDH1 knockdown viability, ATP luminescence, 48 h | Potency, µM (doses to about 46.1 µM), without a hit: at the highest dose activity, negative = toxicity, usual class: cytotoxic | 360,000 compounds, 2% hits | AID 686971, 2013;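 also: potency is read from the fitted curve at half-maximal effect; 0% = DMSO wells and -100% = cell-free medium wells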
#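 HT-1080-IDH1KD cells (IDH1 knocked down), 750/well in RPMI with 5% FBS, treated with compound 48 h at 37 degrees C. Viability by CellTiter-Glo luminescence, normalised to DMSO and no-cell wells; concentration-response curves classed.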
# TDP1 cell CPT: qHTS for Inhibitors of human tyrosyl-DNA phosphodiesterase 1 (TDP1): qHTS in cells in presence of CPT; Potency, µM (highest dose often 46.2 µM), without a hit: at the highest dose activity change, negative = growth inhibition, most hits filed as inhibitors; chicken DT40 Tdp1-/-;hTDP1 cells + 20 nM CPT, ATP luminescence, 48 h; 420,000 compounds, 12% hits; also: potency is read from the fitted curve at half-maximal effect; nearly all actives have a fitted effect of over 55% in size
#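 Cell growth measured by CellTiter-Glo luminescence after a minimum 48 h, 37 C compound exposure with 20 nM CPT in Tdp1-knockout DT40 cells stably expressing hTDP1, seeded 400/well; qHTS titration format.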
# DT40 TDP1 no CPT: qHTS for Inhibitors of human tyrosyl-DNA phosphodiesterase 1 (TDP1): qHTS in cells in absence of CPT; DT40 Tdp1-/- hTDP1 cells, no CPT, ATP luminescence, 48 h; Potency, µM (doses to about 46.2 µM), without a hit: at the top dose activity change, negative = growth inhibition, most hits filed as inhibitors; 420,000 compounds, 15% hits; AID 686978, 2013; also: potency is read from the fitted curve at half-maximal effect; nearly all actives have a fitted effect of over 55% in size
#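 A cellular qHTS used chicken DT40 cells lacking endogenous Tdp1 but carrying stably transfected human TDP1. Compounds were applied without camptothecin, and cell growth kinetics were judged by ATP-dependent luminescence after ≥48 hr.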
# HT1080NT lethal: qHTS for induction of synthetic lethality in tumor cells producing 2HG: qHTS for the HT-1080-NT fibrosarcoma cell line | HT-1080-NT fibrosarcoma viability, CellTiter-Glo ATP luminescence, 48 h | Potency, µM (series often up to 46.1 µM), inactives show at the top dose activity, negative = less viability, hits mostly cytotoxic | 360,000 compounds, 1.6% hits;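 also: NT is the 2HG producing partner of a matched IDH1 knockdown line; potency is read from the fitted curve at half-maximal effect; 0% = DMSO-treated cells and -100% = media-only wells without cells; nearly all actives have a fitted effect of over 55% in size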
#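 Toxicity toward the 2HG-producing NT line was scored as %Activity, normalised to DMSO and no-cell wells, from CellTiter-Glo luminescence after 48 hours' treatment.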
# An asterisk follows results filed as active; ? = inconclusive; · = no result shown. Unless noted, calls follow the shape of the dose curve; as a rule, active = well fitted curve in the direction sought with a large enough effect; inconclusive = small, poorly fitted or top-dose-only effect, or another doubt; inactive = no such curve, though single readings can be large; an effect the other way counts as inactive or inconclusive. Unless noted, % is scaled to controls: 0 for no effect and ±100 for the full control effect.
SMILES,IL-1B inflam inh,HT1080 IDH1KD tx,TDP1 cell CPT,DT40 TDP1 no CPT,HT1080NT lethal
C[C@@H]1CN([C@@H](C)CO)C(=O)c2c(c3ccccc3n2C)-c2ccccc2CO[C@H]1CN(C)C(=O)[C@H](C)c1ccccc1,-14,?,16µM*,18µM*,?
CCN(CC)CCNC(=O)c1c(C)[nH]c(/C=C2\C(=O)Nc3ccc(F)cc32)c1C,·,·,4.2µM*,3.8µM*,·
CCCCn1c(O)c(/C=C2/C=CC=N2)c(=O)[nH]c1=O,-10,?,18µM*,4.1µM*,15µM*
CC(C)(C)c1csc(NC(=O)Nc2ccccc2)n1,-94*,?,-25%,?,?
C=CC[C@]1(O)CC[C@H]2[C@@H]3CCC4=CCCC[C@@H]4[C@H]3CC[C@@]21C,·,·,-29%,0%,·
CCN(CC)CCCC(C)N=C(c1ccccc1)c1c(O)n(C)c(=O)n(C)c1=O (centres undefined),11,10%,-21%,-11%,13%
CCCCCn1c(=O)c(C(=O)NCCc2ccccc2)c(O)c2ccccc21,80,3%,?,?,5%
O=S(=O)(c1ccc(Cl)cc1)N1CCCCC1c1cccnc1 (centres undefined),-11,-9%,?,?,-7%
COc1ccc(-c2nc3ccccc3c(=O)o2)cc1,-3,-2%,9%,6%,-1%
O=C(C1CCN(S(=O)(=O)c2ccc(Br)s2)CC1)N1CCN(c2cccc(C(F)(F)F)c2)CC1,·,·,23µM*,6.5µM*,·
CCOc1cc2c(cc1OCC)-n1cccc1C(c1cccc(OCC)c1O)NC2 (centres undefined),-19,?,?,16µM*,-25%
Cc1cccc(N=Cc2c(O)n(C)c(=O)n(C)c2=O)c1,-10,14%,20%,4%,13%
O=C(OCCN1CCCCC1)C(O)(c1ccccc1)c1ccccc1,·,·,7%,-1%,·
C[C@@H]1CN([C@@H](C)CO)C(=O)CCCn2nncc2CO[C@@H]1CN(C)C(=O)Oc1ccc2ccccc2c1,21,7%,-28%,?,5%
CN1[C@H](CC(=O)c2ccccc2)CCC[C@H]1C[C@@H](O)c1ccccc1,·,·,13%,-20%,·
CN(C)c1ccc(C=Cc2ccnc3c(O)cccc23)cc1,64,5%,?,13µM*,?
COc1ccccc1C(=O)Nc1ccc2nc(SCC(=O)N3CCCc4ccccc43)sc2c1,·,·,5.2µM*,2.9µM*,·
O=C(Nc1ccccc1C(F)(F)F)c1cccn(Cc2ccccc2)c1=O,·,·,?,18µM*,·
O=C1CN=C(c2ccccc2Cl)c2cc(Cl)ccc2N1Cc1cccc(Cl)c1,·,·,21µM*,?,·
COc1cc(=O)n2c(c1C(=O)N(C)Cc1nonc1C)CCN(C(=O)C1C(C)(C)C1(C)C)CC2,·,·,14%,-11%,·
NC[C@H](CC(=O)O)c1ccc(Cl)cc1,·,·,?,-4%,·
COc1cccc(NP(=O)(Oc2ccc(Cl)cc2)Oc2ccc(Cl)cc2)c1,?,?,?,23µM*,?
CCOc1cc2c(cc1OCC)-n1cccc1C(c1ccccc1F)NC2 (centres undefined),?,-21%,?,18µM*,?
CCc1ccc(CNC(=O)c2ccc3c(c2)N=C(C)c2cc(C)ccc2S3)cc1,·,·,12µM*,5.8µM*,·
O=c1[nH]c(=O)n(Cc2ccccc2)c(O)c1C=NCCCO,3,-1%,-7%,0%,6%
CCOC(=O)c1c(C)[nH]c(C(=O)C(Cc2ccccc2)N(C)C)c1C (centres undefined),-10,-2%,?,?,0%

# Bioassay records from PubChem.
